Screening data: PubChem, National Center for Advancing Translational Sciences (NCATS)
ELG1 genotox: induces genotoxicity in HEK293T cells with luciferase-tagged ELG1 | Potency, µM (titrated, usually from 46 µM), inactives show top-dose activity change, positive = activation, most hits filed as activators | HEK293T ELG1-luciferase reporter, luminescence, 16 h | actives 1.3% (n = 330,000); also: % of control where 0% means no effect; nearly all actives have a fitted effect of over 60% in size
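HEK293T cells expressing luciferase-tagged ELG1 were treated with compound or DMSO for 16 hr at 37°C. Luciferase activity was then read after 30 min with ONE-Glo at room temperature; rising signal flags genetic stress.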
Rab9 promoter act: Rab9 promoter activation; Huh7 Rab9 promoter-luciferase reporter, luminescence, 24 h; Potency, µM (doses to about 9.22 µM), inactives show at the top dose activation, negative = inhibition, usual class: activators; actives 2.8% (n = 320,000); AID 485297; also: % of control where 0% means no effect; nearly all actives have a fitted effect of over 60% in size
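Quantitative HTS format; Huh7 Rab9-luciferase reporter cells (1500/well) receive compound 2 h post-plating, incubate 24 h at 37 °C, then get luciferase reagent for 10 min before luminescence reading.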
NPC1 prom act: NPC1 promoter activation; Huh7 NPC1 promoter luciferase reporter, 24 h; actives 2.4% (n = 320,000); Potency, µM (titrated, usually from 9.22 µM), for inactives: at the highest dose activation, most hits filed as activators; also: % of control where 0% means no effect; nearly all actives have a fitted effect of over 60% in size
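NPC1 promoter–luciferase Huh7 cells; 24 h compound; luminescence.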
FLuc counter: firefly luciferase modulation, counter-screen for miR-21 project | actives 6.9% (n = 360,000) | P08659 | Potency, µM (doses to about 57.5 µM), for inactives: at the top dose activity change, negative = inhibition, hits mostly inhibitors | purified FLuc, Km substrates, luminescence inhibition;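 also: plate controls were vehicle for no effect and reference inhibitor for full effect; nearly all actives have a fitted effect of over 55% in size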
Target sequence (P08659 whole entry, looked up): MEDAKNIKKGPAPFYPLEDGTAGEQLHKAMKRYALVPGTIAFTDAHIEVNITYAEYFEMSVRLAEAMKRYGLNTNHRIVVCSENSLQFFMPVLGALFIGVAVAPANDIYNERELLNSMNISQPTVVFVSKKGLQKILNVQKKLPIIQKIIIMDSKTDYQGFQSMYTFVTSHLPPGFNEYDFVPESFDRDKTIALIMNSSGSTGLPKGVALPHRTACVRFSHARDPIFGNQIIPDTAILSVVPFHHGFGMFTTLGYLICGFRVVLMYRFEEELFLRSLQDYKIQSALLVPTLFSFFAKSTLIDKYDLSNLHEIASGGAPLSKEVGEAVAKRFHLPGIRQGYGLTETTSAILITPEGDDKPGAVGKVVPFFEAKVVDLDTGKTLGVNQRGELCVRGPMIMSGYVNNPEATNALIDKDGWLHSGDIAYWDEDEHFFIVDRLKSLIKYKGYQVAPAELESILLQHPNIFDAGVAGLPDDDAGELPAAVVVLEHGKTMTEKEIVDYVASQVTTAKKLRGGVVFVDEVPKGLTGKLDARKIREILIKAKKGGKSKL
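Biochemical qHTS of compounds, final roughly 60 µM downward over six points, against 10 nM purified firefly luciferase using Km concentrations of substrates (10 uM D-luciferin, 10 uM ATP) in Tris acetate pH 7.5 buffer; luminescence output.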
ELG1 repair inh: inhibitors of ELG1-dependent DNA repair in HEK293T cells; HEK293T ELG1-luciferase reporter, luminescence, 16 h; DNA damage induced by 5-fluorouridine; Potency, µM (top dose mostly 46.1 µM), for the others: at the top dose activity change, negative = inhibition, usual class: inhibitors; actives 2.3% (n = 330,000); AID 504467; also: % is scaled to controls: 0 for no effect and ±100 for the full control effect; nearly all actives have a fitted effect of over 55% in size
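In this reporter screen, reduction of luminescence relative to DMSO vehicle indicated activity. Compounds and 5-fluorouridine were added together to 2,000 cells per well, incubated for 16 hr at 37 °C, then developed with ONE-Glo.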
SMN2 splice up: enhancers of SMN2 splice variant expression. HEK293 SMN2-luciferase splicing reporter, luminescence, 30-36 h. Potency, µM (series often up to 46.1 µM), inactives show at the top dose activity change, positive = activation, usual class: activators. actives 2.8% (n = 210,000); also: % of control where 0% means no effect; nearly all actives have a fitted effect of over 55% in size
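qHTS luciferase splicing reporter: luminescence rises when SMN2 exon 7 is included in transfected HEK293 cells. Compound exposure lasted 30-36 h at 37C, with 4.5 mM final sodium butyrate as control, followed by a ONE-Glo read.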
Starred values were filed as active, the others as inactive; ? = inconclusive; . = no result given; [ ] = another dose, or the depositor's remark. An excerpt weighted towards active compounds, which were near 9.2% of everything screened. Calls follow the shape of the dose curve; as a rule, active = well fitted curve in the direction sought with a large enough effect; inconclusive = small, poorly fitted or top-dose-only effect, or another doubt; inactive = no such curve, though single readings can be large; an effect the other way counts as inactive or inconclusive. Potency is read from the fitted curve at half-maximal effect.

SMILES | ELG1 genotox | Rab9 promoter act | NPC1 prom act | FLuc counter | ELG1 repair inh | SMN2 splice up
COC(=O)c1cccc(COC(=O)c2ccc(N(C)C)cc2)c1 | 3% | ? | 25% | ? | ? | ?
CCCOc1ccc(CNC(=O)CCCn2nc(C)c3sc4ccccc4c3c2=O)cc1 | . | . | . | 7.6µM* | . | .
O=C1c2ccccc2-c2ccc(N(Cc3ccc(Br)cc3)Cc3ccc(Br)cc3)cc21 | . | . | . | . | . | -1%[9.22 µM]
CCOc1ccccc1N=C1SC(CC(=O)Nc2ccc(OC)cc2OC)C(=O)N1CCC1=CCCCC1 (stereo unspecified) | -3% | -1% | -6% | 0% | 7.3µM* | -18%
O=C(CCCc1ccccc1)NC12CC3CC(CC(C3)C1)C2 | ? | 2.2µM* | 3.2µM* | 9.5µM* | ? | .
Cc1cc2ncn(/N=C/c3cccnc3)c2cc1C | 5% | -9% | -3% | ? | -17% | -14%
O=C(Nc1ccccn1)c1ccc(Br)c(S(=O)(=O)N2CCCCC2)c1 | -5% | -5% | 1% | 2% | -6% | -4%
CSc1nc2ccc(Nc3nc(N4CCOCC4)nc(N4CCOCC4)n3)cc2s1 | -19% | -3% | -5% | 1% | 5.2µM* | -4%
COc1cccc(OC)c1NC(=O)CN(C)S(=O)(=O)c1ccc2c(c1)OCCO2 | -3% | 1% | 2% | 3% | ? | .
CCc1ccc(-c2cc(C(=O)NCCCn3ccnc3)c3ccccc3n2)s1 | ? | 20% | 6% | 4.8µM* | ? | -1%
c1cncc(-c2csc(NCc3ccco3)n2)c1 | 15% | 25% | 22% | ? | ? | 21%
O=C(Nc1cccc(C(F)(F)F)c1)C1CCCN(S(=O)(=O)c2cccc3nsnc23)C1 (stereo unspecified) | . | . | . | -4% | . | -19%
Cn1c(C(=O)N2CCN(Cc3ccc4c(c3)OCO4)CC2)cc2sccc21 | -3% | -3% | -1% | -1% | ? | -24%
O=C(NC(=S)Nc1ccc(N2CCCCC2)cc1)c1cccs1 | 2.9µM* | 2.2µM* | 1.3µM* | 5.4µM* | ? | -1%
Cc1ccc(-c2cc(C(F)F)n3ncc(C(=O)N4CCc5ccccc54)c3n2)cc1 | 16% | -27% | -21% | 0% | 21µM* | -36%
Cc1ccc(NC(=O)/C(C#N)=C/c2cccs2)c(C)c1 | ? | 3.5µM* | 2µM* | -15% | ? | 13µM*
O=C(NN=C1CCN(Cc2ccccc2)CC1)c1ccccc1O | 4% | 3% | -2% | 24µM* | 12% | .
O=C(CN1C(=O)S/C(=C\c2cccc(Cl)c2)C1=O)NC1C=CS(=O)(=O)C1 (stereo unspecified) | 9% | 9% | -15% | -2% | 4% | .
O=C(Nc1ccc(C(=O)N2CCCCC2)cc1)Nc1cccc(Cl)c1 | 13% | 3.2µM* | 4µM* | 11µM* | ? | .
COc1ccc(-c2nnc(SCC(=O)Nc3ccccc3OC)o2)cc1 | ? | 1.6µM* | 2.8µM* | 27µM* | ? | 11µM*
COc1ccccc1CNc1ccnc(-c2ccc3c(c2)OCO3)n1 | . | . | . | . | . | 16%
COc1ccccc1N1CCN(C2CCCN(C(=O)c3cccc(-c4ccco4)c3)C2)CC1 (stereo unspecified) | -22% | -3% | -1% | 4% | 23µM* | .
O=C(CN1C(=O)COc2ccc(S(=O)(=O)N3CCOCC3)cc21)Nc1ccc(F)c(Cl)c1 | . | . | . | -9% | . | .
